EBV LMP1 NFkB: Epstein-Barr LMP1 NF-kappaB reporter inhibition | LMP1-induced NF-kappaB luciferase reporter cells, luminescence | inhibition, % at 12.5 µM | 350,000 compounds, 0.69% hits | AID 504558; in the data active = inhibition above about 41%; inconclusive = no clear call, values can overlap the other calls
TRPM1 prom inh: inhibitors of MITF-driven TRPM1 promoter in melanoma cells. AID 488899. 330,000 compounds, 0.83% hits. SK-MEL-5 TRPM1 promoter luciferase, 24 h. inhibition, % at 12.5 µM;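 active = mean inhibition across replicates of 60% or more, whatever share of single replicates reaches that level; inconclusive = some that reach 60%, reason not given; inactive = mean inhibition across replicates below 60%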
TROY signal inh: blocks TROY-dependent signaling in reporter cells; Q293 LMP1-TROYcd NF-kB luciferase reporter, 4 h; inhibition, % at 10 µM; 360,000 compounds, 0.98% hits; AID 1347056;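 active = compounds whose plate-normalised and pattern-corrected inhibition of the luciferase reporter signal at the single screening dose is 50% or more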
LGR2 inh: Drosophila LGR2 receptor signaling inhibition; inhibition, % at 9.99 µM; HEK293 LGR2, CRE-luciferase, bursicon-stimulated, 4 h; AID 720647; 380,000 compounds, 0.35% hits;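 active = drop in luminescence signal, shown as inhibition above about 50% in the replicate tests, limit read from the data, passing the limit was not always enough; inconclusive = probably only some replicates passing the limit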;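 also: agonist challenge used bursicon conditioned medium at about half maximal strength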
TWEAK Fn14 block: blocks TWEAK-Fn14 interaction in a reporter cell assay; inhibition, % at 10 µM; TWEAK-stimulated Fn14 reporter cells, luciferase luminescence, 8 h; 360,000 compounds, 2% hits; in the data active = inhibition above about 50%
MITF TRPM1 HTS: MITF TRPM1 promoter activation in melanoma cells; activation, % at 12.5 µM; SK-MEL-5 TRPM1-promoter luciferase, 24 h; % of positive control, neutral wells = 0; 300,000 compounds, 0.75% hits;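 active = mean activation of at least 80% with every replicate also reaching 80%; inconclusive = mean reaches 80% but some replicate falls short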
Hits are given with their value; . = inactive; ? = inconclusive; / = not tested or not shown. Hits are enriched below; roughly 3% of the tested compounds scored in any of these assays.

SMILES	EBV LMP1 NFkB	TRPM1 prom inh	TROY signal inh	LGR2 inh	TWEAK Fn14 block	MITF TRPM1 HTS
Cc1ccccc1OCC(=O)NCC(=O)N/N=C/c1cccc([N+](=O)[O-])c1	/	/	/	.	/	/
Cc1ccccc1-c1ccc([C@H]2[C@H](CO)N3C(=O)CN(C(=O)c4ccc(F)cc4)C[C@@H]23)cc1	/	/	/	.	/	/
COc1cc(NC(=O)c2ccc3nsnc3c2)cc(OC)c1OC	.	.	.	.	.	.
N#CC1(NC(=O)Cn2ncc(Cl)c(Cl)c2=O)CCCCC1	.	.	55	.	78	.
c1ccc2c(-c3cccc4nccn34)cncc2c1	/	/	.	.	52	/
COc1ccc(NC(=O)N(C)C[C@H]2Oc3cc(C#CCN(C)C)ccc3S(=O)(=O)N([C@H](C)CO)C[C@H]2C)cc1	/	/	/	.	/	/
CC[C@H](C)C1OC(=O)[C@@H](C)[C@@H](CC)NC(=O)[C@H](C)N(C)C(=O)C(C)(C)C(=O)C(C)NC(=O)[C@H](Cc2ccc(OC)cc2)N(C)C(=O)[C@H](C(C)C)N(C)C(=O)CNC(=O)[C@H](CC(C)C)N(C)C(=O)CNC1=O (stereo not given in full)	/	/	54	/	.	/
CN(c1ccc(OCC(=O)Nc2nc(-c3ccccc3)cs2)cc1)S(=O)(=O)c1ccc(F)cc1	.	.	.	.	55	.
CCCOP(=O)(OCCC)C(NC(=O)C(C)(C)C)c1ccccc1 (stereo not given)	.	.	.	.	.	.
NS(=O)(=O)c1ccc(CCNc2nn3c(-c4ccc(F)c(Cl)c4)cnc3s2)cc1	/	/	.	.	56	/
CC(=O)Nc1cc([N+](=O)[O-])ccc1N1CCOCC1	.	.	.	.	.	.
Cn1cnc([N+](=O)[O-])c1Oc1ccccc1	.	.	.	.	.	.
O=C(N[C@@H]1CC[C@H](CC(=O)N2CCc3ccccc3C2)O[C@@H]1CO)C1CCC1	/	/	/	.	/	/
CCCCn1cnc2c(c(-c3ccccc3)c(-c3ccccc3)n2Cc2ccco2)c1=N	/	/	.	/	.	/
CN(C)C(=O)C[C@H]1C[C@@H]2c3cc(NC(=O)Nc4ccccc4F)ccc3O[C@@H]2[C@H](CO)O1	/	/	/	.	/	/
CCOC(=O)C1=NN(c2ccc(Cl)cc2)C(=O)C1	.	.	.	.	.	145.1
O=C(Nc1cc(S(=O)(=O)N2CCOCC2)ccc1Cl)c1ccncc1	69.2	.	.	.	.	.
Cc1cccc(OCCn2c(=O)sc3ccccc32)c1	.	.	.	.	.	91
Cc1csc(NC(=O)c2oc3ccccc3c2C)n1	.	.	.	.	.	.
C[C@@H]1CN([C@@H](C)CO)C(=O)c2cc(C#CCN(C)C)cnc2O[C@H]1CN(C)C	/	/	/	.	/	/
COC(=O)c1ccc2c(=O)n(CCCCCC(=O)O)c(=O)[nH]c2c1	.	.	.	.	.	.
Cc1occc1C(=O)N/N=C/c1cccc2ccccc12	.	.	.	.	.	97
Cc1ccc(S(=O)(=O)Nc2ccc3c(c2)OCCO3)cc1C	.	.	80	.	87	.
CCCCc1c(-c2ccccc2OC)ncn1CCc1ccccc1OC	/	/	55	.	.	/
CC(C)c1ccc(NC(=S)Nc2ccc3cn[nH]c3c2)cc1	.	.	53	.	.	.
SMILES	EBV LMP1 NFkB	TRPM1 prom inh	TROY signal inh	LGR2 inh	TWEAK Fn14 block	MITF TRPM1 HTS
COc1cccc(Nc2ncnc3ccccc23)c1	.	.	.	.	.	?
COc1ccc(NC(=O)N(C)C[C@H]2OCCCC[C@H](C)Oc3ccc(NC(=O)CCC(F)(F)F)cc3C(=O)N([C@@H](C)CO)C[C@@H]2C)cc1	/	/	/	.	/	/
COc1ccc(C(=O)N2CC3(C)CC2CC(C)(C)C3)cc1 (stereo not given)	.	.	66	/	.	.
Cc1cc(Br)ccc1N=C1C(=O)Nc2ccccc21	.	.	.	.	.	.
Cc1cc(N2CCC(C(=O)NCC3CC3)CC2)nc(-c2ccccc2)n1	.	.	.	/	78.0	.
CCOC(=O)Cn1c(S(=O)(=O)Cc2ccc(F)cc2)nc(-c2ccccc2)c1-c1ccccc1	.	.	.	/	.	.
Cc1ccnc(SCc2ccc(C(=O)O)cc2)n1	.	.	.	.	108	.
Cc1ccc[n+](CC(=O)Nc2nc3ccccc3s2)c1	.	.	81	.	64	.
Cc1cccc(NC(=S)NC(=O)c2ccc(Br)o2)c1C	.	.	.	.	.	.
N#Cc1c(C#N)c(SSc2c(C#N)c(C#N)c(N)n2-c2ccccc2)n(-c2ccccc2)c1N	.	93	.	.	.	.
COc1ccc(Cc2c(-c3ccco3)nc3c(C)cc(Br)cn23)c(C)c1	/	/	.	.	.	/
CSc1ccccc1OCc1cc(C(=O)N2CCC[C@H]2C(N)=O)no1	63	.	.	.	.	.
CO[C@@H]1CN(C)C(=O)c2ccc(NC(C)=O)cc2OC[C@H](C)N(C(=O)C2CCCCC2)C[C@H]1C	/	/	/	.	/	/
CCOC(=O)C(C(=O)OCC)C(C(=O)OCC)N1CCOCC1 (stereo not given)	.	96	.	/	.	.
COc1cc(NC(=O)CN2C(=O)CN(C)C2=O)c(C)cc1[N+](=O)[O-]	.	.	.	.	.	.
CC(=O)N1N=C(c2ccc(Cl)cc2)OC1c1ccc(C(C)C)cc1 (stereo not given)	.	.	.	/	.	.
COc1ccc(CCNC(=O)c2ccc(N(C)S(=O)(=O)c3ccc(C)cc3)cc2)cc1	.	.	.	.	.	.
CN1CCN(Cc2c(C(=O)N/N=C/c3cccc(Br)c3)nnn2-c2nonc2N)CC1	.	76.6	.	.	.	.
O=C(C[C@H]1C[C@@H]2c3cc(NC(=O)C4CCC4)ccc3O[C@@H]2[C@H](CO)O1)NCC(F)(F)F	/	/	/	.	/	/
C[C@H]1CN([C@@H](C)CO)S(=O)(=O)c2ccc(/C=C/c3ccccc3)cc2O[C@@H]1CN(C)C(=O)Nc1ccc(F)cc1	/	/	/	.	/	/
COc1ccc(-c2nnc3n2N=C(C)CS3)cc1	.	.	.	/	.	.
CCOC(=O)/C=C/C(=O)Nc1ccccc1-c1ccccc1NC(=O)/C=C/C(=O)OCC	.	.	.	.	58	.
COc1ccc(-n2ncc3c(Nc4cccc(C)c4)ncnc32)cc1	.	.	.	.	.	120
CC1Cc2ccccc2N1c1ncnc2nc[nH]c12 (stereo not given)	.	.	.	/	60	.
CC1CCN(c2ccc(-c3ccc(NC(=O)C(F)(F)F)cc3)nn2)CC1	46	.	.	/	62	.
